Drawing on PubChem BioAssay (EPA / NIEHS), this text covers AC50 and outcome for nine molecules.

Broadly, the AC50 is the concentration at which the activity in the assay is half-maximal.

Calls of active or inactive are those of the source. How the source made its calls: active means hit-call score of the fitted dose curve at least 0.9, where 1 is the maximum; inactive means score below 0.9.

Read-out in assay [1]: Vascular cell adhesion molecule 1 (VCAM1), VCAM1 (gene 7412)
Kind of assay: BSK_4H_VCAM1: BioMAP Diversity Plus: 4H Assay for Vascular cell adhesion molecule 1 (VCAM1) Biomarker Activity (AID 2283033).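 On outcome: cell-surface VCAM-1 protein measured by ELISA.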 To be noted: primary human endothelial cells (HUVEC); actives raise or lower the signal. The procedure, abridged: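 Primary human umbilical vein endothelial cells were exposed to chemicals for 24 h, after which VCAM-1 was quantified by ELISA. Responses were fitted bidirectionally against DMSO as negative control and activity baseline.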

Read-out in assay [2]: Interferon-gamma inducible Protein 10 (IP10), CXCL10 (gene 3627)
The assay can be described thus: BSK_BE3C_IP10: BioMAP Diversity Plus: BE3C Assay for Interferon-gamma inducible Protein 10 (IP10) Biomarker Activity (AID 2283034). To be noted: primary human bronchial epithelial cells; actives raise or lower the signal. Put shortly: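 Human primary bronchial epithelial cells were exposed to chemicals for 24 hours, after which IP-10 levels were measured by ELISA. Data were fitted bidirectionally against DMSO, which served as the negative control and activity baseline.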

Read-out in assay [3]: Monokine induced gamma interferon (MIG), CXCL9 (gene 4283)
Kind of assay: BSK_BE3C_MIG: BioMAP Diversity Plus: BE3C Assay for Monokine induced gamma interferon (MIG) Biomarker Activity (AID 2283035).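 On outcome: MIG protein measured by ELISA in BE3C cultures after 24 h of dosing.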 As to conditions: primary human bronchial epithelial cells; actives raise or lower the signal. The procedure, abridged: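 MIG level was determined by ELISA after 24 h chemical treatment of primary human bronchial epithelial cells. Values were fitted bidirectionally with DMSO as the negative control and activity baseline.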

Read-out in assay [4]: Transforming growth factor beta 1 (TGFb1), TGFB1 (gene 7040)
Kind of assay: BSK_BE3C_TGFb1: BioMAP Diversity Plus: BE3C Assay for Transforming growth factor beta 1 (TGFb1) Biomarker Activity (AID 2283036). As to conditions: primary human bronchial epithelial cells; actives raise or lower the signal. Put shortly:
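Human primary bronchial epithelial cells (BE3C system) were dosed with chemical and TGF-b1 levels measured by ELISA at 24 h. Activity was fitted bidirectionally relative to DMSO negative control as baseline.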

Read-out in assay [5]: urokinase plasminogen activator (uPA), PLAU (gene 5328)
Kind of assay: BSK_BE3C_uPA: BioMAP Diversity Plus: BE3C Assay for urokinase plasminogen activator (uPA) Biomarker Activity (AID 2283038).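 On outcome: uPA protein level quantified by ELISA in cell cultures; uPA read one day after compound addition.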 To be noted: primary human bronchial epithelial cells; actives raise or lower the signal. The procedure, abridged: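 ELISA for uPA on human primary bronchial epithelial cultures 24 h post-treatment, gain or loss against DMSO. Parallel SRB staining (0.1% after 10% TCA fixation, 560 nm) assessed overt cytotoxicity.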

Read-out in assay [6]: Urokinase-type plasminogen activator receptor (uPAR), PLAUR (gene 5329)
Kind of assay: BSK_BE3C_uPAR: BioMAP Diversity Plus: BE3C Assay for Urokinase-type plasminogen activator receptor (uPAR) Biomarker Activity (AID 2283039).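 On outcome: cells exposed to compound for one day before measurement.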 To be noted: primary human bronchial epithelial cells; actives raise or lower the signal. Put shortly: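 Primary human bronchial epithelial cells were dosed with chemical and harvested 24 h later; uPAR was quantified by ELISA. Activity was fitted bidirectionally against DMSO as negative control and baseline.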

Read-out in assay [7]: Interleukin-6 (IL6), IL6 (gene 3569)
The assay can be described thus: BSK_CASM3C_IL6: BioMAP Diversity Plus: CASM3C Assay for Interleukin-6 (IL6) Biomarker Activity for (AID 2283040). As to conditions: primary human coronary artery smooth muscle cells; actives raise or lower the signal.

Read-out in assay [8]: Tissue plasminogen activator (tPA), PLAT (gene 5327)
The assay can be described thus: BSK_BE3C_tPA: BioMAP Diversity Plus: BE3C Assay for Tissue plasminogen activator (tPA) Biomarker Activity (AID 2283041).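 On outcome: tPA level quantified by ELISA one day after compound addition.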 To be noted: primary human bronchial epithelial cells; actives raise or lower the signal. Put shortly:
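Human primary bronchial epithelial cells were dosed with chemical and tPA biomarker levels measured by ELISA 24 hours later. Activity was fitted bidirectionally against DMSO as negative control and baseline.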

Read-out in assay [9]: Interleukin-8 (IL8), CXCL8 (gene 3576)
The assay can be described thus: BSK_CASM3C_IL8: BioMAP Diversity Plus: CASM3C Assay for Interleukin-8 (IL8) Biomarker Activity (AID 2283042).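 Further: IL-8 protein level quantified by ELISA.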 To be noted: primary human coronary artery smooth muscle cells; actives raise or lower the signal.

Read-out in assay [10]: Human Leukocyte Antigen - DR isotype (HLADR), HLA-DRA (gene 3122)
Kind of assay: BSK_CASM3C_HLADR: BioMAP Diversity Plus: CASM3C Assay for Human Leukocyte Antigen - DR isotype (HLADR) Biomarker Activity (AID 2283043).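 Further: cell-surface HLA-DR protein level quantified by ELISA.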 As to conditions: primary human coronary artery smooth muscle cells; actives raise or lower the signal.

Read-out in assay [11]: Macrophage colony-stimulating factor (MCSF), CSF1 (gene 1435)
Kind of assay: BSK_CASM3C_MCSF: BioMAP Diversity Plus: CASM3C Assay for Macrophage colony-stimulating factor (MCSF) Biomarker Activity (AID 2283044).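 Further: M-CSF protein amount quantified by ELISA after 24 h exposure.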 To be noted: primary human coronary artery smooth muscle cells; actives raise or lower the signal.

Read-out in assay [12]: Low-density lipoprotein receptor (LDLR), LDLR (gene 3949)
The assay can be described thus: BSK_CASM3C_LDLR: BioMAP Diversity Plus: CASM3C Assay for Low-density lipoprotein receptor (LDLR) Biomarker Activity (AID 2283045).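 Further: LDLR protein level on the cell surface quantified by ELISA.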 To be noted: primary human coronary artery smooth muscle cells; actives raise or lower the signal.

Read-out in assay [13]: Monocyte Chemoattractant Protein-1 (MCP1), CCL2 (gene 6347)
Kind of assay: BSK_CASM3C_MCP1: BioMAP Diversity Plus: CASM3C Assay for Monocyte Chemoattractant Protein-1 (MCP1) Biomarker Activity (AID 2283046).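 Further: MCP-1 level quantified by ELISA 24 h after dosing.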 To be noted: primary human coronary artery smooth muscle cells; actives raise or lower the signal.

The nature of assay [14]: BSK_CASM3C_Proliferation: Cell Proliferation Assessment in the BioMAP Diversity Plus: CASM3C Assay (AID 2283047).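 Further: sulforhodamine B total protein stain as relative cell number at 560 nm; sub-confluent cells exposed 48 h before staining; fitted both ways against DMSO so gain or loss of cell number.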 As to conditions: primary human coronary artery smooth muscle cells.
Read-out in assay [15]: Monokine induced gamma interferon (MIG), CXCL9 (gene 4283)
The assay can be described thus: BSK_CASM3C_MIG: BioMAP Diversity Plus: CASM3C Assay for Monokine induced gamma interferon (MIG) Biomarker Activity (AID 2283048). To be noted: primary human coronary artery smooth muscle cells; actives raise or lower the signal.

Read-out in assay [16]: serum amyloid A (SAA), SAA1 (gene 6288)
The assay can be described thus: BSK_CASM3C_SAA: BioMAP Diversity Plus: CASM3C Assay for serum amyloid A (SAA) Biomarker Activity (AID 2283049).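 Further: SAA protein level quantified by ELISA.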 To be noted: primary human coronary artery smooth muscle cells; actives raise or lower the signal.

A short description of assay [17]: BSK_CASM3C_SRB: Viability Assessment in the BioMAP Diversity Plus: CASM3C Assay (AID 2283050).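 Further: total protein by SRB staining as cytotoxicity measure in parallel cultures.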 To be noted: primary human coronary artery smooth muscle cells.
Read-out in assay [18]: Thrombomodulin, THBD (gene 7056)
Kind of assay: BSK_CASM3C_Thrombomodulin: BioMAP Diversity Plus: CASM3C Assay for Thrombomodulin Biomarker Activity (AID 2283051).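 Further: thrombomodulin protein level measured by ELISA 24 h after dosing.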 To be noted: primary human coronary artery smooth muscle cells; actives raise or lower the signal.

Read-out in assay [19]: Tissue Factor, F3 (gene 2152)
Kind of assay: BSK_CASM3C_TissueFactor: BioMAP Diversity Plus: CASM3C Assay for Tissue Factor Biomarker Activity (AID 2283052).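 Further: cell surface tissue factor protein level read by ELISA.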 As to conditions: primary human coronary artery smooth muscle cells; actives raise or lower the signal.

As to `CC(=O)[O][Hg][c]1ccccc1`, the AC50 was 2.37 µM (active) in assay [1]; 0.94 µM (active) in assay [2]; 2.01 µM (active) in assay [3]; 148 nM (active) in assay [4]; 1.06 µM (active) in assay [5]; 1.8 µM (active) in assay [6]. The AC50 in [7] is 3.56 µM (active); in [8] it was 537 nM (active); in assay [9], 3.6 µM (active); in [10] it was 0.58 µM (active); in assay [11], 816 nM (active); in [12], 148 nM (active). The AC50 was 394 nM (active) in assay [13]; 148 nM (active) in [14]; 2.05 µM (active) in assay [15]; 470 nM (active) in [16]; 148 nM (active) in [17]; 3.97 µM (active) in assay [19]. The result in [18] was inactive.

With `OCc1ccco1`, the result in assay [1], in assay [2], in [3], in [4], in [5] and in assay [6] was inactive. Also, the result in assay [7], in [8], in [9], in [10], in assay [11] and in assay [12] was inactive. Further, the result in assay [13], in assay [14], in [15], in assay [16], in [17] and in assay [18] was inactive. In addition, the result in [19] was inactive.

As for `CC1(C)Cc2cccc(O)c2O1`, the result in [1], in assay [2], in assay [3], in [4], in assay [5] and in assay [6] was inactive. The result in assay [7], in assay [8], in assay [9], in assay [10], in assay [11] and in assay [12] was inactive. The outcome in assay [13], in assay [14], in [15], in assay [16], in assay [17] and in assay [18] was inactive. Besides, the result in assay [19] was inactive.

In the case of `CCSC(C)CC1CC(=O)C(C(CC)=NOC/C=C/Cl)=C(O)C1` (stereo unspecified), the result in assay [1], in assay [2], in assay [3], in assay [4], in assay [5] and in [6] was inactive. Moreover, the outcome in [7], in assay [8], in assay [9], in [10], in assay [11] and in assay [12] was inactive. Moreover, the outcome in [13], in assay [14], in assay [15], in assay [16], in assay [17] and in [18] was inactive. In assay [19], the outcome was inactive.

As to `COP(=S)(OC)Oc1ccc(Sc2ccc(OP(=S)(OC)OC)cc2)cc1`, the AC50 was 30.2 µM (active) in [1], 18.2 µM (active) in assay [2], 10000 nM (active) in [8] and 12.6 µM (active) in assay [18]. The outcome in assay [3], in assay [4], in [5], in [6], in assay [7] and in assay [9] was inactive. The result in assay [10], in [11], in [12], in assay [13], in [14] and in [15] was inactive. Moreover, the outcome in assay [16], in [17] and in assay [19] was inactive.

Consider `CCCCC(CC)CO[N+](=O)[O-]` (stereo unspecified), for which the AC50 is 30.5 µM (active) in assay [1]; 31.8 µM (active) in [7]; 28.2 µM (active) in assay [10]; 29600 nM (active) in assay [11]; 20000 nM (active) in [13]; 33600 nM (active) in assay [17]. Also, the result in [2], in assay [3], in assay [4], in [5], in assay [6] and in assay [8] was inactive. Besides, the result in assay [9], in assay [12], in [14], in [15], in assay [16] and in assay [18] was inactive. The outcome in assay [19] was inactive.

Turning to `CC12CC1(C)C(=O)N(c1cc(Cl)cc(Cl)c1)C2=O` (stereo unspecified), the outcome in assay [1], in [2], in [3], in [4], in [5] and in assay [6] was inactive. Further, the outcome in [7], in [8], in assay [9], in [10], in [11] and in [12] was inactive. The outcome in [13], in [14], in [15], in assay [16], in assay [17] and in assay [18] was inactive. Besides, in [19], the outcome was inactive.

Take `C=C(C)C(=O)[O][Sn]([CH2]CCC)([CH2]CCC)[CH2]CCC`: the half-maximal activity concentration (AC50) in [1] was 0.148 µM (active); in assay [2], 0.336 µM (active); in [3] it was 0.147 µM (active); in [4] it was 146 nM (active); in assay [5], 0.215 µM (active); in assay [6] it was 0.146 µM (active). The AC50 in assay [7] was 0.148 µM (active); in [8], 148 nM (active); in assay [9] it was 0.359 µM (active); in [10], 0.148 µM (active); in [11], 326 nM (active); in [12] it was 148 nM (active). Besides, the AC50 is 292 nM (active) in assay [13]; 148 nM (active) in assay [14]; 1.03 µM (active) in [15]; 366 nM (active) in [16]; 148 nM (active) in assay [17]; 1.54 µM (active) in [18]. For the same molecule, the AC50 in assay [19] is 1.15 µM (active).

For the molecule `COP(=S)(OC)Oc1cc(Cl)c(Cl)cc1Cl`, the AC50 in assay [1] is 24.9 µM (active); in [2], 19.1 µM (active); in assay [10], 20 µM (active); in assay [11], 3970 nM (active); in assay [14], 29300 nM (active); in assay [16], 20000 nM (active). Further, the outcome in assay [3], in [4], in assay [5], in assay [6], in assay [7] and in assay [8] was inactive. Besides, the result in assay [9], in assay [12], in assay [13], in [15], in assay [17] and in [18] was inactive. Besides, the outcome in assay [19] was inactive.
